Experimental data: PubChem BioAssay (NCATS)
“And” between values parts separate entries of the source, which are not always exact repeats. Equal entries are not always repeated. Unmarked numbers belong to inactive results. Results filed as inconclusive are left out. Entries that show only a call come without a potency. The source made the active and inactive calls. Unless noted, calls come from the whole dose curve; as a rule, active = well fitted curve in the direction sought with a large enough effect; inconclusive = small, poorly fitted or top-dose-only effect, or another doubt; inactive = no such curve, though single readings can be large; an effect the other way counts as inactive or inconclusive.

Experiments:
Hek293T = assay: Primary qHTS to identify gynecologic anti-cancer compounds using libraries of approved drugs and bioactive compounds (AID 1345084); settings: Gynecologic cancer cell panel viability, ATPlite luminescence, 48 h, control line for the selectivity index; series mostly up to 57.5 µM; note: nearly all actives have a fitted effect of over 55% in size; note: potency is the fitted concentration of half-maximal effect
Summary of the method: (§1)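 Cytotoxicity screen measuring ATP content by luciferase luminescence. Each compound is applied at five concentrations for 48 h at 37 C with 5% CO2.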

JEG-3 = assay: as above; settings: Gynecologic cancer cell panel viability, ATPlite luminescence, 48 h; series mostly up to 57.5 µM
Summary of the method: as §1

PA-1 = assay: as above; settings: Gynecologic cancer cell panel viability, ATPlite luminescence, 48 h; series mostly up to 57.5 µM
Summary of the method: as §1

SKOV3 = assay: as above; settings: Gynecologic cancer cell panel viability, ATPlite luminescence, 48 h; series mostly up to 57.5 µM
Summary of the method: as §1

Tov-21-G = assay: as above; settings: Gynecologic cancer cell panel viability, ATPlite luminescence, 48 h; series mostly up to 57.5 µM
Summary of the method: as §1

Tov112D = assay: as above; settings: Gynecologic cancer cell panel viability, ATPlite luminescence, 48 h; series mostly up to 57.5 µM
Summary of the method: as §1

[1] = Drug repurposing screens with cells derived from glioblastoma tumor samples (AID 1345199); settings: GBM patient neurospheres viability, ATP luminescence, 48 h; note: nearly all actives have a fitted effect of over 40% in size; note: potency is the fitted concentration of half-maximal effect
Summary of the method: (§2)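 Four patient lines of CD133+ GBM neurospheres were screened at several concentrations; hits were retested in those lines plus three slower-growing GBM lines, using 48-hour treatment and ATP-based viability.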

astro = assay: as above; settings: viability, ATP luminescence, 48 h; series mostly up to 45.9 µM
Summary of the method: as §2

OV90 = assay: Primary qHTS to identify gynecologic anti-cancer compounds using libraries of approved drugs and bioactive compounds (AID 1345084); settings: Gynecologic cancer cell panel viability, ATPlite luminescence, 48 h; series mostly up to 57.5 µM; note: nearly all actives have a fitted effect of over 55% in size; note: potency is the fitted concentration of half-maximal effect
Summary of the method: as §1

[2] = qHTS assay to identify inhibitors of the type 1 interferon - major histocompatibility complex class I in skeletal muscle: Counter screen cell viability and HiBit confirmation (AID 1347412); settings: iHSKM muscle cells + IFN-b, HiBiT or CellTiter-Glo, 24 h; Potency: HiBiT; Viability, at 45.9 µM (top of the series); note: nearly all actives have a fitted effect of over 60% in size
Summary of the method: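 Duplicate plates, pinned identically: one read for HiBiT-tagged endogenous HLA-B luminescence, the other for ATP-content viability via CellTiter Glo. Cells were genome-engineered human myoblasts given 4 ng/ml IFN-b; compounds 12-pt, 1:3 from 46 uM final; 24 hr exposure.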

[3] = target: Nuclear receptor subfamily 1 group I member 2 (Rattus norvegicus) (UniProt Q9R1A7); assay: qHTS assay for small molecule activators of the rat pregnane X receptor (rPXR) signaling pathway (AID 651751; call rule not given here); settings: rPXR reporter cells, luciferase (One-Glo), 24 h
Chain of Nuclear receptor subfamily 1 group I member 2 (Rattus norvegicus) (Q9R1A7 whole entry, looked up): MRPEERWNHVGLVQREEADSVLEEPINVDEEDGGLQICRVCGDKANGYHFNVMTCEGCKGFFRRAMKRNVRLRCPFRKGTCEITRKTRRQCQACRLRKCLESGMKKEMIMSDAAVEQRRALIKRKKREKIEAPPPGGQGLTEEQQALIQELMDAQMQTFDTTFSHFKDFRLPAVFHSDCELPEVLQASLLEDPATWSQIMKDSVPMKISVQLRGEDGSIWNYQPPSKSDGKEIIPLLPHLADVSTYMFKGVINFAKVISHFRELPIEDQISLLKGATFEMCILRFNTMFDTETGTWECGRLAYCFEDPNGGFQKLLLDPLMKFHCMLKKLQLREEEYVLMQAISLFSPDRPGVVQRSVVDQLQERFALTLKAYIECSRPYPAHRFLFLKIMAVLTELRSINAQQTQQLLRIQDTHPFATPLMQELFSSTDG

[4] = at 45.9 µM (top of the series), tumour line B
[5] = at 45.9 µM (top of the series), tumour line D
[6] = at 46.1 µM (top of the series), tumour line C

## OCCc1ccccc1
Hek293T
  Potency: inactive
JEG-3
  Potency: inactive
PA-1
  Potency: inactive
SKOV3
  Potency: inactive
Tov-21-G
  Potency: inactive
Tov112D
  Potency: inactive
[1]; [4]
  activity, negative = cell killing: -16.7%
[1]; [5]
  activity, negative = cell killing: -5.39%
[1]; at 46 µM (top of the series), tumour line A
  activity, negative = cell killing: -18.5%
[1]; [6]
  activity, negative = cell killing: 13.1%
astro
  Potency: inactive

## O=C(Nc1ccc(S(=O)(=O)N2CCOCC2)cc1)c1cc(Cl)ccc1NS(=O)(=O)c1ccc(Cl)s1
Hek293T
  Potency: inactive
JEG-3
  Potency: inactive
OV90
  Potency: inactive
SKOV3
  Potency: inactive
Tov-21-G
  Potency: inactive
Tov112D
  Potency: inactive
[1]; [4]
  activity, negative = cell killing: -15.3%
[1]; tumour line A
  Potency: 6.31 µM (active)
[1]; tumour line C
  Potency: 25.9 µM (active)
[1]; tumour line D
  Potency: 15.8 µM (active)
astro
  Potency: 31.6 µM (active)

## CC(CCc1ccc2c(c1)OCO2)NN (configuration not stated)
Hek293T
  Potency: inactive
JEG-3
  Potency: inactive
OV90
  Potency: inactive
PA-1
  Potency: inactive
Tov-21-G
  Potency: inactive
Tov112D
  Potency: inactive
[1]; [4]
  activity, negative = cell killing: -11.1%
[1]; [5]
  activity, negative = cell killing: -1.96%
[1]; [6]
  activity, negative = cell killing: -0.872%
astro
  Potency: inactive

## CC(=O)/C=C/C=C1/C2CCC(C2)C1(C)C (configuration not stated)
Hek293T
  Potency: inactive
JEG-3
  Potency: inactive
OV90
  Potency: inactive
SKOV3
  Potency: inactive
Tov-21-G
  Potency: inactive
Tov112D
  Potency: inactive

## CCOC(=O)O[C@]1(C(=O)OCCl)CC[C@H]2[C@@H]3CCC4=CC(=O)C=C[C@]4(C)[C@H]3[C@@H](O)C[C@@]21C
Hek293T
  Potency: inactive
JEG-3
  Potency: inactive
OV90
  Potency: inactive
PA-1
  Potency: inactive
Tov-21-G
  Potency: inactive
Tov112D
  Potency: inactive
[2]
  Potency: inactive

## Cc1cc(O)c2c(O)c3c(O)cccc3cc2c1
Hek293T
  Potency: inactive
JEG-3
  Potency: inactive
OV90
  Potency: inactive
PA-1
  Potency: inactive
Tov-21-G
  Potency: inactive
Tov112D
  Potency: inactive
[1]; [4]
  activity, negative = cell killing: -27.7%
[1]; tumour line A
  Potency: 14.1 µM (active)
astro
  Potency: inactive

## CCN(CC)CCN
Hek293T
  Potency: inactive
JEG-3
  Potency: inactive
PA-1
  Potency: inactive
SKOV3
  Potency: inactive
Tov-21-G
  Potency: inactive
Tov112D
  Potency: inactive

## O=C(Nc1ccc(Cl)cc1)Nc1ccc(Cl)c(C(F)(F)F)c1
Hek293T
  Potency: 14.1 µM (active)
JEG-3
  Potency: inactive
OV90
  Potency: 25.1 µM (active)
Tov112D
  Potency: 31.6 µM (active)
astro
  Potency: 10 µM (active)

## CCOC(=O)c1ccc(NC(=O)CN2CCCCC2)cc1
Hek293T
  Potency: inactive
JEG-3
  Potency: inactive
OV90
  Potency: inactive
PA-1
  Potency: inactive
Tov-21-G
  Potency: inactive
Tov112D
  Potency: inactive
astro
  Potency: inactive

## CCCCNc1ccc(C(=O)OCCN(CC)CC)cc1
Hek293T
  Potency: inactive
JEG-3
  Potency: inactive
OV90
  Potency: inactive
PA-1
  Potency: inactive
Tov-21-G
  Potency: inactive
Tov112D
  Potency: inactive
[1]; [6]
  activity, negative = cell killing: -27.5%
[1]; tumour line A
  Potency: 14.1 µM (active)
[1]; tumour line D
  Potency: 14.1 µM (active)
astro
  Potency: inactive

## CO[C@@H]1[C@@H](OC)[C@H](C)[C@@](O)(CC(=O)O)O[C@H]1[C@H](C)[C@H]1O[C@@]2(CC[C@@](C)([C@H]3CC[C@@](C)([C@@H]4O[C@@H]([C@H]5O[C@](C)(O)[C@H](C)C[C@@H]5C)C[C@@H]4OC4C[C@H](OC)[C@@H](OC)[C@H](C)O4)O3)O2)C[C@H](O)[C@H]1C (some centres not stated)
Hek293T
  Potency: 2.82 µM (active)
JEG-3
  Potency: 6.31 µM (active)
OV90
  Potency: 1.78 µM (active)
Tov-21-G
  Potency: 11.2 µM (active)
Tov112D
  Potency: 11.2 µM (active)
astro
  Potency: 1.58 µM (active)

## C[N+]1(CC2COC(c3ccccc3)(c3ccccc3)O2)CCCCC1 (configuration not stated)
Hek293T
  Potency: inactive
JEG-3
  Potency: inactive
PA-1
  Potency: inactive
Tov-21-G
  Potency: inactive
Tov112D
  Potency: inactive
[1]; [4]
  activity, negative = cell killing: -10.9%
[1]; [5]
  activity, negative = cell killing: -20.2%
[1]; [6]
  activity, negative = cell killing: -16.6%
astro
  Potency: inactive

## C=CCOc1cc(Cl)ccc1C(=O)NCCN(CC)CC
Hek293T
  Potency: inactive
JEG-3
  Potency: inactive
PA-1
  Potency: inactive
SKOV3
  Potency: inactive
Tov-21-G
  Potency: inactive
Tov112D
  Potency: inactive
[1]; [4]
  activity, negative = cell killing: -22.9%
[1]; [6]
  activity, negative = cell killing: 2.19%
[1]; tumour line A
  Potency: 10 µM (active)
astro
  Potency: inactive

## Cc1ccc(C(=O)Oc2ccc(C(O)CNC(C)(C)C)cc2OC(=O)c2ccc(C)cc2)cc1 (configuration not stated)
Hek293T
  Potency: inactive
JEG-3
  Potency: inactive
PA-1
  Potency: inactive
Tov-21-G
  Potency: inactive
Tov112D
  Potency: inactive

## Clc1ccc2c(c1)N=C(N1CCNCC1)c1ccccc1N2
Hek293T
  Potency: inactive
JEG-3
  Potency: inactive
PA-1
  Potency: inactive
Tov-21-G
  Potency: inactive
Tov112D
  Potency: inactive

## CC(=O)N(CC(=O)N(C)C)c1ccccc1
Hek293T
  Potency: inactive
SKOV3
  Potency: inactive
Tov-21-G
  Potency: inactive

## O=C1NCCN1CCN1CCC(c2cn(-c3ccc(F)cc3)c3ccc(Cl)cc23)CC1
Hek293T
  Potency: 31.6 µM (active)
SKOV3
  Potency: 28.2 µM (active)
astro
  Potency: 17.8 µM (active)

## COc1ccc([C@@H]2Sc3ccccc3NC(=O)[C@@H]2O)cc1
JEG-3
  Potency: inactive
OV90
  Potency: inactive

## CCCCC/C=C\C/C=C\CCCCCCCC(=O)NC(C)c1ccccc1 (configuration not stated)
Hek293T
  Potency: inactive
JEG-3
  Potency: inactive
PA-1
  Potency: inactive
Tov-21-G
  Potency: inactive
Tov112D
  Potency: inactive
[1]; [4]
  activity, negative = cell killing: -3.69%
[1]; [5]
  activity, negative = cell killing: -27.1%
[1]; [6]
  activity, negative = cell killing: -9.18%
[1]; tumour line A
  Potency: 11.2 µM (active)
astro
  Potency: inactive

## O=C(CCC1CCN(Cc2ccccc2)CC1)c1ccc2c(c1)NCCCC2
Hek293T
  Potency: inactive
JEG-3
  Potency: inactive
Tov-21-G
  Potency: inactive
Tov112D
  Potency: inactive

## CC(=O)Nc1ccn(C2COC(COC(=O)c3ccccc3)O2)c(=O)n1 (configuration not stated)
Hek293T
  Potency: inactive
JEG-3
  Potency: inactive
PA-1
  Potency: inactive
SKOV3
  Potency: inactive
Tov-21-G
  Potency: inactive
[1]; [4]
  activity, negative = cell killing: -21.5%
[1]; [6]
  activity, negative = cell killing: -14.9%

## CCN1C(=O)c2ccccc2C1Nc1ccc(OCCN2CCCCC2)cc1 (configuration not stated)
Hek293T
  Potency: inactive
JEG-3
  Potency: inactive
PA-1
  Potency: inactive
SKOV3
  Potency: inactive
Tov-21-G
  Potency: inactive
Tov112D
  Potency: inactive
astro
  Potency: inactive

## O=C1Nc2ccccc2C1(c1ccc(O)cc1)c1ccc(O)cc1
Hek293T
  Potency: inactive
JEG-3
  Potency: inactive
PA-1
  Potency: inactive
[2]
  Potency: inactive

## CC(C)(c1ccc(O)cc1)c1ccc(O)cc1
Hek293T
  Potency: inactive
JEG-3
  Potency: inactive
PA-1
  Potency: inactive
SKOV3
  Potency: inactive
Tov-21-G
  Potency: inactive
Tov112D
  Potency: inactive
[1]; at 91.6 µM (top of the series), tumour line B
  activity, negative = cell killing: -24%
[1]; at 99.2 µM (top of the series), tumour line C
  activity, negative = cell killing: -43.4%
[3]
  max response: 7.46% and 2.86% and -5.15%

## CCC(=O)O[C@H]1[C@H](O[C@@H]2[C@@H](C)[C@H](O[C@H]3C[C@@](C)(OC)[C@@H](O)[C@H](C)O3)[C@@H](C)C(=O)O[C@H](CC)[C@@](C)(O)[C@H](O)[C@@H](C)C(=O)[C@H](C)C[C@@]2(C)O)O[C@H](C)C[C@@H]1N(C)C
JEG-3
  Potency: inactive
OV90
  Potency: inactive
PA-1
  Potency: inactive
SKOV3
  Potency: inactive
Tov-21-G
  Potency: inactive
Tov112D
  Potency: inactive
